55 compounds from PubChem BioAssay AID588664 (The Scripps Research Institute Molecular Screening Center, 2011) can be followed below.

The structures appear in SMILES notation. Out of some 360,000 compounds screened, about 1,400 (0.39%) were called active. Rule as the data show it: active = inhibition above about 5% (passing the limit was not always enough); inactive = the rest. Shown is part of a subset that was picked to be rich in actives.

For this assay, the target named is Tyrosine-protein kinase ABL1 (Homo sapiens) + Ras and Rab interactor 1 (Homo sapiens) (UniProt P00519+Q13671). Put plainly: disruptors of human Abl and Rin1 association – biochemical, TR-FRET, primary screen (AID 588664). The note with it: TR-FRET Rin1/Abl binding, at 7.35 µM, stronger effect = higher value. For orientation: TR-FRET usually uses a lanthanide donor and a delayed reading to cut background.
Tyrosine-protein kinase ABL1 (Homo sapiens) + Ras and Rab interactor 1 (Homo sapiens), sequence (P00519 whole entry, looked up): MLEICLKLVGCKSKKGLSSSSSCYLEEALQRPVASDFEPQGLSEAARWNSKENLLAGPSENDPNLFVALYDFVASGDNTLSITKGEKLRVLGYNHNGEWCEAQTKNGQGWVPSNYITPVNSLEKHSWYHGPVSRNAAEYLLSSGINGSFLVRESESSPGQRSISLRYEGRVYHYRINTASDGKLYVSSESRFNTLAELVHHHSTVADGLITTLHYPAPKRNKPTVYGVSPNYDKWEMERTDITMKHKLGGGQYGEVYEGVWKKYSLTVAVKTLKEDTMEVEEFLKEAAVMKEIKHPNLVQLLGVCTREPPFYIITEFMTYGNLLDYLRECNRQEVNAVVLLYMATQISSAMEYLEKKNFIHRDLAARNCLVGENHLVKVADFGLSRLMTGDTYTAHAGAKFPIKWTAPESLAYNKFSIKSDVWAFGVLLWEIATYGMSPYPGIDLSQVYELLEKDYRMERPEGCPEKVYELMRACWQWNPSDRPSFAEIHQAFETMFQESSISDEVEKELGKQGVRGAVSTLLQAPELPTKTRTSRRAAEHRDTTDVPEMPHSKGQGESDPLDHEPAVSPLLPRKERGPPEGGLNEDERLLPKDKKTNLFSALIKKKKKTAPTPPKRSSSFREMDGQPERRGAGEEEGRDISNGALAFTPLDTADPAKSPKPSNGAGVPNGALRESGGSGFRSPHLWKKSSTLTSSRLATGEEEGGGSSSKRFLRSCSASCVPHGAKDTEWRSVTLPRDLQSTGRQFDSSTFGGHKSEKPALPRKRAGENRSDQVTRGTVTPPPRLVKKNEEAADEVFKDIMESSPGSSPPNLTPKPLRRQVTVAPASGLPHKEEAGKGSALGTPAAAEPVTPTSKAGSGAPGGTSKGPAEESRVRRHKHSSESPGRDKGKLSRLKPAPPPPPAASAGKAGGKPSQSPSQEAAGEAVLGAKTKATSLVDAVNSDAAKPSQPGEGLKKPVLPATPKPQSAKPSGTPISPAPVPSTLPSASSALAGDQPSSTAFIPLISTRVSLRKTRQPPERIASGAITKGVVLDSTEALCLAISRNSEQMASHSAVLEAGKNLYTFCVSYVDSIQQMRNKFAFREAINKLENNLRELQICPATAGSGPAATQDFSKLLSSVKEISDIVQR
Tyrosine-protein kinase ABL1 (Homo sapiens) + Ras and Rab interactor 1 (Homo sapiens), sequence (Q13671 whole entry, looked up): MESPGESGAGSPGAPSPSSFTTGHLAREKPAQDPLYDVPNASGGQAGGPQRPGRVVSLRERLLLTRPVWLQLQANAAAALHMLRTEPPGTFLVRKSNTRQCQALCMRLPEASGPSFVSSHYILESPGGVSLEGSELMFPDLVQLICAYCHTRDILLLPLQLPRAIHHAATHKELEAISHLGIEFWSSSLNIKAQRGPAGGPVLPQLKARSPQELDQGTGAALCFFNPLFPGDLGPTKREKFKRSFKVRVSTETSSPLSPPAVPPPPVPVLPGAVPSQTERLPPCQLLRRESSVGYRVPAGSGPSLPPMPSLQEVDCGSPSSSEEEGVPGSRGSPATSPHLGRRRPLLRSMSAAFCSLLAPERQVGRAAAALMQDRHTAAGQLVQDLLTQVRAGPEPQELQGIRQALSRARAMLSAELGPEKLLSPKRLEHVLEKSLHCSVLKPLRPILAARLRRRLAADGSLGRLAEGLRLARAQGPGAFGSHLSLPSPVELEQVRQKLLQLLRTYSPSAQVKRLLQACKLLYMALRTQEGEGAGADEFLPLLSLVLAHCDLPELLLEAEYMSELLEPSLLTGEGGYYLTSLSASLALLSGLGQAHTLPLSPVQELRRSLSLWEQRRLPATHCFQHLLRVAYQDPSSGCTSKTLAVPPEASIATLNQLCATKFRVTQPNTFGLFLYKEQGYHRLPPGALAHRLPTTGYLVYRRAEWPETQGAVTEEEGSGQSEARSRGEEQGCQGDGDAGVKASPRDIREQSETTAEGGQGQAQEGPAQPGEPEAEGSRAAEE
In general, inhibition refers to the relative decrease from the control value, in per cent. As for `C[C@H](NC(=O)[C@@H]1Cc2ccccc2CN1C(=O)OC(C)(C)C)C(=O)NC1CCCC1`, the inhibition was -1% (inactive).

As for `C[C@H](CO)N1C[C@H](C)[C@@H](CN(C)C(=O)C2CCCCC2)OCc2cnnn2CCCC1=O`, the inhibition was -1.65% (inactive).

Regarding `COc1ccccc1NC(=O)CSc1nnc(-c2ccoc2C)n1CCc1ccccc1`, the inhibition is 4.08% (inactive).

On to `Cn1c(=O)cc(SCC(=O)N2CCCC2)c2cc(Cl)ccc21`, for which the inhibition was -25.5% (inactive).

As to `Cc1nc(CN2CCN(C(=O)CCc3nnc(Cc4c[nH]c5ccccc45)o3)CC2)cs1`, the inhibition was -2.84% (inactive).

`Cc1noc(C)c1COC(=O)c1cc2ccccc2cc1O`: the inhibition is 1.08% (inactive).

For the compound `O=C(O)c1cccc2c1C(=O)N(C1CCCC1)C2`, the inhibition was -1.46% (inactive).

For the compound `CCOc1cccc(-c2nnc(SCC(=O)NC3CC3)n2C)c1`, the inhibition is -0.29% (inactive).

For `O=C(CC1SCCNC1=O)Nc1ccc(Cl)cc1` (stereo not given), the inhibition was 11.9% (active).

As to `COc1ccc(CNC(=O)c2cc(C(=O)C3CC3)c[nH]2)cc1`, the inhibition is 11.6% (active).

For the compound `CC(C(=O)Nc1ccc(S(=O)(=O)N2CCCC2)cc1)N(C)Cc1ccc(F)cc1` (stereo not given), the inhibition is 2.65% (inactive).

In the case of `CC1=C[C@H]2Cc3cc(C)cc(C)c3S(=O)(=O)[C@@H]2C=C1`, the inhibition is 3.36% (inactive).

For the compound `C#CCOCCOCCOCCNc1nc(N2CCN(C(=O)[C@H](Cc3ccc(O)cc3)n3cc(C(N)CC(C)C)nn3)CC2)nc(N2CCN(C(=O)[C@H](CCC(=O)O)n3cc(C(N)[C@H](C)CC)nn3)CC2)n1` (stereo not given in full), the inhibition was 2.63% (inactive).

Consider `Cc1c(C(=O)Nc2ccccc2)sc2nc3n(c(=O)c12)CCCCC3`, for which the inhibition is -0.6% (inactive).

For `O=C(NC(=S)Nc1ccc(Br)cc1F)C1CCCCC1`, the inhibition was 6.29% (inactive).

Consider `Cc1nn(C)cc1S(=O)(=O)N1CCN(c2ccc(F)cc2)CC1`, for which the inhibition is 1.17% (inactive).

`COc1ccc(Cl)cc1-n1c(=S)sc2c(=O)n(-c3ccc(F)cc3)c(SCC(=O)O)nc21`: the inhibition is 3.75% (inactive).

Regarding `COC(=O)c1c(NC(=O)c2ccc(S(=O)(=O)N3CCOCC3)cc2)sc2c1CCN(C(C)C)C2`, the inhibition is 5.81% (inactive).

In the case of `O=C(c1ccc(OC2CCN(C/C=C/c3ccc(F)cc3)CC2)cc1)N1CCCCC1`, the inhibition is 4.14% (inactive).

On to `CCOC(=O)C1CCCN(C(=O)c2ccc(C)c(S(=O)(=O)N3CCCCC3)c2)C1` (stereo not given), for which the inhibition is 2.16% (inactive).

For `CN(C)C=NC(=O)c1cccn1-c1ncc(C(F)(F)F)cc1Cl`, the inhibition is 1.65% (inactive).

Regarding `O=C(COc1ccc([N+](=O)[O-])cc1)Nc1cccc(C(=O)Nc2ccccc2C(=O)O)c1`, the inhibition is 2.02% (inactive).

`CC(OC(=O)c1ccccc1NCCO)C(=O)Nc1ccnn1C(C)C` (stereo not given): the inhibition is 44.6% (active).

Take `CCOc1ccc(S(=O)(=O)N2CCCCC2)cc1NC(=O)CN1CCCC1c1cccs1` (stereo not given): the inhibition is 8.67% (active).

`O=C(CNCc1ccco1)Nc1cc(S(=O)(=O)N2CCOCC2)ccc1N1CCCC1`: the inhibition is 5.51% (active).

On to `CN(C)c1ccc(/C=N/NC(=O)C(O)c2ccc(Br)cc2)cc1` (stereo not given), for which the inhibition was 0.79% (inactive).

On to `CCOCCCNC(=S)Nc1ccc2nc(N3CCN(CC)CC3)cc(C)c2c1`, for which the inhibition was -3.64% (inactive).

Turning to `CCC(C)C(=O)Nc1ccccc1N1CCN(c2ccc(F)cc2)CC1` (stereo not given), the inhibition is 1.3% (inactive).

As to `CC(C)CCC(=O)Nc1cc(S(=O)(=O)N2CCOCC2)ccc1N1CCCC1`, the inhibition was -1.79% (inactive).

Consider `COC(=O)c1ccc(COC(=O)C2CCN(S(=O)(=O)c3c(Cl)cccc3Cl)CC2)o1`, for which the inhibition is 15.2% (active).

Take `Nc1cc(=O)c2[nH]cnc2[nH]1`: the inhibition was 16.4% (active).

For `COc1ccc(C)cc1NC(=S)N1CCOCC1`, the inhibition is -0.53% (inactive).

For the compound `COc1ccc(CNC(=O)C2CCCC2)cc1`, the inhibition is -1.61% (inactive).

On to `Cc1cccc(CN2CCN(C3CN(Cc4ccccc4)S(=O)(=O)C3)CC2)c1` (stereo not given), for which the inhibition was 5.69% (inactive).

Take `CN(C)c1ccc(N/C=C/C(=O)C(F)(F)F)cc1`: the inhibition was 7.5% (active).

For the compound `COc1ccc(-c2cc(C(F)(F)F)n3nc(C(=O)N4CCOCC4)c(Cl)c3n2)cc1`, the inhibition is 0.58% (inactive).

Consider `Cc1ccc(S(=O)(=O)C2(S(=O)(=O)c3ccc(C)cc3)CCCC2)cc1`, for which the inhibition was 1.29% (inactive).

Take `CCOC(=O)N1CCC(NC(=O)CCc2ccccc2)CC1`: the inhibition is -0.75% (inactive).

Regarding `Cc1ccccc1N1CCN(CC(=O)NCc2ccc(Cl)cc2)CC1`, the inhibition is 1.14% (inactive).

Take `CCOC(=O)c1c(NC(=O)CN2C(=O)NC3(CCC(C)CC3)C2=O)sc(C)c1CC` (stereo not given): the inhibition was 0.02% (inactive).

`CCOC(=O)CN(C(=O)COc1nc(-c2ccccc2)cc(C)c1C#N)c1ccc(F)cc1`: the inhibition is -3.22% (inactive).

For `O=C1CC2(CCCCC2)Oc2ccc(OCC(=O)N3CCOCC3)cc21`, the inhibition is -3.03% (inactive).

Take `Cc1cccc(C)c1NC(=O)CN1CCN(c2ccc(F)cc2)CC1`: the inhibition is 2.38% (inactive).

For `O=C(O)CC1S/C(=N\N=C/c2ccccc2O)N(c2ccc(O)cc2)C1=O` (stereo not given), the inhibition is 1.65% (inactive).

As to `Cc1ccc(C2CC(c3cccc(C)c3)n3nc(N)nc3N2)cc1` (stereo not given), the inhibition was -1.41% (inactive).

For `O=C(CSCc1ccc([N+](=O)[O-])cc1)Nc1cccc(C(=O)Nc2ccccc2C(=O)O)c1`, the inhibition is 11.8% (active).

For the compound `CC(C)(C)NC(=O)NC(=O)COC(=O)Cn1c(C(F)(F)F)nc2ccccc21`, the inhibition was 2.76% (inactive).

Regarding `C[C@@H](NC(=O)[C@@H]1Cc2ccccc2CN1)C(=O)NC1CCCC1`, the inhibition is 0.01% (inactive).

In the case of `COc1ccc(NC(=O)CSc2nnc(-c3ccccc3F)n2C2CC2)cc1S(N)(=O)=O`, the inhibition is -3.31% (inactive).

In the case of `C#CCOCCOCCOCCNc1nc(N2CCN(C(=O)C(Cc3ccc(O)cc3)n3cc(C(N)CC(C)C)nn3)CC2)nc(N2CCN(C(=O)C(Cc3ccc(O)cc3)n3cc(C(N)C(C)CC)nn3)CC2)n1` (stereo not given), the inhibition was 14.3% (active).

Consider `O=C(c1ccc(-n2cnnn2)cc1)N1CCN(C(c2ccccc2)c2ccccc2)CC1`, for which the inhibition is 1.41% (inactive).

For the compound `COc1ccc(N2C(=O)C3CCCN3C2c2cccs2)cc1` (stereo not given), the inhibition is 7.79% (active).

With `CCOCCCNC(=O)C(NC(=O)Cc1c[nH]c2ccccc12)c1ccc(OC)cc1` (stereo not given), the inhibition is -1.97% (inactive).

For the compound `CCNS(=O)(=O)c1ccc(NC(=O)c2cncc(Br)c2)cc1`, the inhibition is -2.97% (inactive).

Consider `CCCCC(=O)NC(c1ccc(OC)c(OC)c1)c1ccc2cccnc2c1O` (stereo not given), for which the inhibition is -0.15% (inactive).
